In all, about 39,000 compounds went through this assay and about 3,300 (8.5%) were called active. The full list was thinned out, with actives kept by preference.

In this experiment the test system is HepG2. As to the kind of experiment: cytotoxicity call (relative viability < 0.9). To be noted: 10 µM.
With `C[C@H](CO)N1C[C@H](C)[C@H](CN(C)C(=O)NC2CCCCC2)Oc2ccc(NC(=O)Nc3cccc4ccccc34)cc2CC1=O`, the cytotoxicity call is “inactive”. On to `COc1ccc(NC(=O)Nc2ccc3c(c2)CC(=O)N([C@H](C)CO)C[C@H](C)[C@H](CN(C)Cc2ccc(C(F)(F)F)cc2)O3)cc1`, for which the cytotoxicity call is “active”. Take `COc1ccc(C#Cc2ccc3c(c2)[C@]2(C(=O)N3)[C@H](c3ccccc3OCCO)N3[C@H](c4ccccc4)[C@H](c4ccccc4)OC(=O)[C@H]3[C@@H]2C(=O)N2CCN(c3ncccn3)CC2)cc1`: the cytotoxicity call is “active”. The result for `C[C@H]1CCCCO[C@@H](CN(C)C(=O)C2CCCCC2)[C@@H](C)CN([C@@H](C)CO)C(=O)c2cc(NC(=O)Nc3ccccc3)ccc2O1` reads “inactive”; that for `C[C@@H]1CCCCO[C@H](CN(C)Cc2ccc(Cl)c(Cl)c2)[C@H](C)CN([C@@H](C)CO)C(=O)c2cc(NC(=O)c3ccccc3)ccc2O1`, “inactive”; that for `C[C@@H]1CN([C@H](C)CO)C(=O)c2cc(C#Cc3ccccc3)cnc2O[C@H]1CN(C)C(=O)CCN1CCCCC1`, “inactive”. The result for `Cc1ccc(S(=O)(=O)N(C)C[C@H]2Oc3cc(C#Cc4ccccc4)ccc3S(=O)(=O)N([C@H](C)CO)C[C@@H]2C)cc1` reads “inactive”.

For `CC(C)NC(=O)N(C)C[C@H]1Oc2c(NC(=O)NC3CCCCC3)cccc2C(=O)N([C@H](C)CO)C[C@@H]1C`, the cytotoxicity call was “inactive”. `C[C@@H]1CCCCO[C@@H](CN(C)Cc2ccccc2)[C@@H](C)CN([C@@H](C)CO)C(=O)c2cc(NC(=O)Nc3ccc(F)cc3)ccc2O1`: the cytotoxicity call was “inactive”. Consider `COc1ccc(S(=O)(=O)Nc2ccc3c(c2)C(=O)N([C@H](C)CO)C[C@H](C)[C@H](CN(C)Cc2ccccc2)OCCCC[C@@H](C)O3)cc1`, for which the cytotoxicity call was “inactive”. Consider `CN1CCN(C(=O)C[C@H]2CC[C@@H]3[C@H](COc4ccc(NC(=O)c5ccc(F)c(F)c5)cc4C(=O)N3C)O2)CC1`, for which the cytotoxicity call was “inactive”. The result for `C[C@H](CO)N1C[C@H](C)[C@H](CN(C)Cc2ccccc2)OCCCC[C@H](C)Oc2ccc(NC(=O)Nc3ccc(C(F)(F)F)cc3)cc2C1=O` reads “active”; that for `COc1ccc(S(=O)(=O)Nc2ccc3c(c2)C(=O)N([C@@H](C)CO)C[C@H](C)[C@@H](CN(C)S(=O)(=O)c2ccc(OC)cc2)O3)cc1`, “inactive”; that for `C[C@H](CO)N1C[C@H](C)[C@H](CN(C)Cc2ccc(-c3ccccc3)cc2)Oc2ccc(NC(=O)CCCCCC(=O)Nc3ccccc3N)cc2CC1=O`, “active”. Regarding `CCCNC(=O)N1C[C@@H](O)COC[C@H]2O[C@H](CC(=O)N3CCN(C)CC3)CC[C@@H]21`, the cytotoxicity call is “inactive”.

For the compound `C[C@@H]1CCCCO[C@H](CN(C)C(=O)C2CCCCC2)[C@@H](C)CN([C@H](C)CO)C(=O)c2cc(NC(=O)c3ccncc3)ccc2O1`, the cytotoxicity call is “inactive”. The result for `Cc1ccc(S(=O)(=O)N(C)C[C@@H]2OCCCC[C@H](C)Oc3ccc(NC(=O)Nc4ccc(C(F)(F)F)cc4)cc3C(=O)N([C@@H](C)CO)C[C@@H]2C)cc1` reads “inactive”.

For the compound `CC(C)c1ccc(/C=C/C(=O)O)cc1`, the cytotoxicity call was “inactive”.

Take `COc1ccc(S(=O)(=O)N(C)C[C@H]2Oc3ccc(NS(=O)(=O)c4cn(C)cn4)cc3CC(=O)N([C@H](C)CO)C[C@H]2C)cc1`: the cytotoxicity call is “inactive”. The result for `COC(=O)C1C(O)CCC2CN3CCc4c([nH]c5ccccc45)C3CC21` (stereo unspecified) reads “inactive”; that for `COCCNC(=O)C[C@@H]1CC[C@H]2[C@@H](COC[C@@H](O)CN2S(=O)(=O)c2ccccc2F)O1`, “inactive”; that for `COc1ccc(S(=O)(=O)Nc2ccc3c(c2)C(=O)N([C@@H](C)CO)C[C@@H](C)[C@@H](CN(C)CC2CCCCC2)OCCCC[C@H](C)O3)cc1`, “active”. The result for `C[C@H](CO)N1C[C@H](C)[C@H](CN(C)C(=O)Nc2cccc3ccccc23)OCCCC[C@H](C)Oc2ccc(NS(=O)(=O)c3cn(C)cn3)cc2C1=O` reads “inactive”; that for `O=C1/C(=C/C=C/c2ccco2)CCC/C1=C\C=C\c1ccco1`, “inactive”; that for `C[C@@H]1CCCCO[C@@H](CN(C)C(=O)Nc2ccc(F)cc2)[C@H](C)CN([C@@H](C)CO)C(=O)c2cc(NS(=O)(=O)c3ccc(Cl)cc3)ccc2O1`, “inactive”. The result for `COc1ccc(NC(=O)Nc2ccc3c(c2)CC(=O)N([C@@H](C)CO)C[C@H](C)[C@H](CN(C)Cc2ccc(Cl)c(Cl)c2)O3)cc1` reads “active”; that for `C[C@H]1CN([C@@H](C)CO)C(=O)Cc2cc(NS(C)(=O)=O)ccc2O[C@@H]1CN(C)S(=O)(=O)c1cccs1`, “inactive”. On to `C[C@@H]1CCCCO[C@@H](CN(C)C(=O)CCCN(C)C)[C@H](C)CN([C@@H](C)CO)C(=O)c2cc(N(C)C)ccc2O1`, for which the cytotoxicity call was “inactive”. For the compound `C[C@H](CO)N1C[C@H](C)[C@@H](CN(C)C(=O)NC2CCCCC2)Oc2cc(-c3cccnc3)ccc2S1(=O)=O`, the cytotoxicity call is “inactive”. The result for `Cc1noc(C)c1S(=O)(=O)Nc1ccc2c(c1)CC(=O)N([C@@H](C)CO)C[C@H](C)[C@@H](CN(C)C(=O)Nc1ccccc1)O2` reads “inactive”; that for `CCOC(=O)N(C)C[C@H]1OCc2cnnn2CCCC(=O)N([C@@H](C)CO)C[C@H]1C`, “inactive”. The result for `O=C1c2ccc3c4c(ccc(c24)C(=O)N1CCCCO)C(=O)N(CCCCO)C3=O` reads “active”.

As for `O=c1ncc(F)c[nH]1`, the cytotoxicity call was “inactive”. With `CCc1cc(=O)oc2c(C)c(O[C@@H]3O[C@H](CO)[C@@H](O)[C@H](O)[C@H]3O)ccc12`, the cytotoxicity call was “inactive”.

With `C[C@@H]1CCCCO[C@@H](CN(C)S(=O)(=O)c2ccc(Cl)cc2)[C@@H](C)CN([C@H](C)CO)C(=O)c2cc(NS(=O)(=O)c3ccccc3)ccc2O1`, the cytotoxicity call is “inactive”.

Take `NC[C@H]1OB(O)c2c(OCCCO)cccc21`: the cytotoxicity call is “inactive”.

On to `Cc1ccc(-c2cnc3c(c2)C(=O)N([C@H](C)CO)C[C@H](C)[C@@H](CN(C)C(=O)Cc2cccnc2)O3)cc1`, for which the cytotoxicity call is “inactive”. The result for `C[C@@H]1CN([C@H](C)CO)C(=O)c2cc(C3=CCCC3)cnc2O[C@H]1CN(C)S(=O)(=O)c1cn(C)cn1` reads “inactive”. The result for `C[C@H](CO)N1C[C@H](C)[C@@H](CN(C)C)Oc2ccc(NC(=O)Cc3cn(C)c4ccccc34)cc2CC1=O` reads “inactive”; that for `C[C@@H]1CN([C@@H](C)CO)C(=O)c2cc(NC(=O)NC3CCCCC3)ccc2O[C@@H](C)CCCCO[C@@H]1CN(C)CC1CCCCC1`, “inactive”; that for `C[C@H]1CN([C@@H](C)CO)C(=O)c2cc(C#CC3CCCC3)cnc2O[C@@H]1CN(C)S(=O)(=O)c1cccc(F)c1`, “active”. As for `N[C@@H](C(=O)O)c1ccc(O)cc1`, the cytotoxicity call was “inactive”. The result for `C[C@H]1CN([C@@H](C)CO)C(=O)Cc2cc(NC(=O)Nc3ccc4c(c3)OCO4)ccc2O[C@@H]1CN(C)Cc1ccc(C(F)(F)F)cc1` reads “inactive”; that for `COc1ccc(cc1)S(=O)(=O)N1C[C@]2(C1)CN([C@@H](CO)c1c2c2ccc(cc2n1C)OC)C(=O)c1cccnc1`, “inactive”; that for `COc1ccc(S(=O)(=O)Nc2ccc3c(c2)C(=O)N([C@@H](C)CO)C[C@H](C)[C@@H](CN(C)Cc2ccccc2)OCCCC[C@@H](C)O3)cc1`, “inactive”.

Regarding `COCOc1ccc2cc(Br)ccc2c1-c1c(OCOC)ccc2cc(Br)ccc12`, the cytotoxicity call was “active”. The result for `C#CCOc1ccc(-c2c(C(=O)NC3CCCCC3)oc(OC)c2S(=O)(=O)c2ccc(Cl)cc2)cc1` reads “active”; that for `O=C(CCCCCCC(=O)Nc1ccccc1O)N/N=C/[C@H](O)[C@@H](O)[C@H](O[C@@H]1O[C@H](CO)[C@H](O)[C@H](O)[C@H]1O)[C@H](O)CO`, “inactive”. As to `C[C@@H]1CN([C@@H](C)CO)C(=O)Cc2cc(NC(=O)CCCN(C)C)ccc2O[C@H]1CN(C)Cc1ccc(Oc2ccccc2)cc1`, the cytotoxicity call is “inactive”. The result for `C[C@@H]1CN([C@@H](C)CO)C(=O)c2cc(NS(=O)(=O)c3ccc(Cl)cc3)ccc2O[C@@H](C)CCCCO[C@H]1CN(C)C(=O)c1ccccc1` reads “inactive”. Consider `C[C@@H]1CN([C@@H](C)CO)C(=O)Cc2cc(NC(=O)Cc3cn(C)c4ccccc34)ccc2O[C@@H]1CN(C)C(=O)Nc1ccc(C(F)(F)F)cc1`, for which the cytotoxicity call is “inactive”. The result for `COC(=O)c1c(CC[C@@H](CO)NC(=O)N2CCC[C@H]2Cn2cc(Cc3ccccc3)nn2)oc(C(C)=O)c1C(=O)OC` reads “inactive”; that for `C[C@@H]1CN([C@H](C)CO)C(=O)c2cccc(NC(=O)Nc3ccccc3)c2O[C@@H]1CN(C)Cc1ccc(Cl)c(Cl)c1`, “inactive”.

Regarding `C[C@@H]1CCCCO[C@H](CN(C)S(=O)(=O)c2ccc(Cl)cc2)[C@@H](C)CN([C@H](C)CO)C(=O)c2cc(NC(=O)C3CCCCC3)ccc2O1`, the cytotoxicity call is “inactive”. The result for `C[C@H]1CCCCO[C@H](CN(C)Cc2ccc(C(F)(F)F)cc2)[C@@H](C)CN([C@@H](C)CO)C(=O)c2cc(NC(=O)Cc3ccccc3)ccc2O1` reads “active”; that for `Cc1ccc(S(=O)(=O)N(C)C[C@@H]2OCCCC[C@@H](C)Oc3ccc(NC(=O)c4ccccc4)cc3C(=O)N([C@@H](C)CO)C[C@@H]2C)cc1`, “inactive”; that for `COc1ccc2c(c1)c(CC(=O)O)c(C)n2C(=O)c1ccc(Cl)cc1`, “inactive”. The result for `Cc1noc(C)c1S(=O)(=O)N(C)C[C@H]1OCCCC[C@H](C)Oc2ccc(NC(=O)Nc3ccc(C(F)(F)F)cc3)cc2C(=O)N([C@H](C)CO)C[C@@H]1C` reads “inactive”; that for `Cc1ccc(S(=O)(=O)Nc2ccc3c(c2)C(=O)N([C@H](C)CO)C[C@H](C)[C@H](CN(C)S(=O)(=O)c2ccc(C)cc2)OCCCC[C@@H](C)O3)cc1`, “inactive”. In the case of `O=C(N[C@H](c1ccc2ccccc2n1)c1cccs1)C1CCN(Cc2cccc(C(F)(F)F)c2)CC1`, the cytotoxicity call was “inactive”. The result for `COc1cccc(NC(=O)N[C@@H]2CC[C@H](CC(=O)N3CCOCC3)O[C@H]2CO)c1` reads “inactive”.
